# T cruzi growth = blocks T. cruzi growth in NIH3T3 culture | inhibition, % at 8.34 µM | T. cruzi beta-gal in NIH3T3, GalScreen luminescence, 90 h | 77,000 tested, 5.9% active;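 active = mean inhibition above about 93%, with at least 55% of replicates each passing it, limit read from the data, passing the limit was not always enough; inconclusive = only one of those two conditions holds; inactive = neither condition holds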
# Pf Dd2 growth = P. falciparum Dd2 growth inhibition; SYBR Green, 72 h; hits give low values; activity change, % at 10 µM; 94,000 tested, 2.3% active; AID 1159554; in the data active = activity change below about -80%; inconclusive = no clear call, values can overlap the other calls
# C diff HTS = inhibitors of Clostridium difficile growth; Clostridium difficile clinical isolate growth, OD600, 24 h; hits give low values; growth activity, negative = inhibition, % at 16 µg/mL (by protocol); 86,000 tested, 0.25% active; AID 1259249;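 active = mean growth activity at or below -80% and every replicate also at or below -80%; inconclusive = mean at or below -80% but some replicate above -80%; inactive = mean growth activity above -80%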;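 note: 0% = DMSO wells and -100% = levofloxacin 16 µg/mL wells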
# * hit, by the source's call; ? = inconclusive; nt = no result shown. The list is not random: actives were taken first. Their share in the collection is about 6.7%.
SMILES,T cruzi growth,Pf Dd2 growth,C diff HTS
Cc1ccc(S(=O)(=O)N(C)C[C@@H]2OCCCC[C@@H](C)Oc3ccc(NC(=O)Nc4ccc5c(c4)OCO5)cc3C(=O)N([C@H](C)CO)C[C@@H]2C)cc1,nt,-82*,nt
COc1ccc(S(=O)(=O)Nc2ccc3c(c2)OC[C@@H](C)N(C(=O)NC(C)C)C[C@@H](C)[C@H](OC)CN(C)C3=O)cc1,18,13,17
CCCNC(=O)C[C@@H]1C[C@H]2c3cc(NC(=O)Nc4ccc(F)cc4)ccc3O[C@H]2[C@H](CO)O1,45,-8,5
COc1ccc(NC(=O)N(C)C[C@H]2OCCCC[C@H](C)Oc3ccc(NC(=O)Nc4ccc(F)cc4)cc3C(=O)N([C@@H](C)CO)C[C@H]2C)cc1,-23,-71,-3
COc1cccc(-c2ccc3c(c2)[C@@H]2[C@@H](CCN2Cc2ccccc2OC)[C@@H](CO)N3)c1,-2,-59,-98*
C[C@H](CO)N1C[C@H](C)[C@@H](CN(C)S(=O)(=O)c2ccccc2F)OCc2ccccc2-c2c(n(C)c3ccccc23)C1=O,-107,22,-6
C[C@H]1CN([C@@H](C)CO)S(=O)(=O)c2ccc(-c3ccc(C#N)cc3)cc2O[C@H]1CN(C)C,7,nt,-4
C[C@H](CO)N1C[C@H](C)[C@@H](CN(C)Cc2ccccc2)Oc2cc(C#CC(C)(C)O)ccc2S1(=O)=O,89,-12,-5
C[C@@H]1CN([C@@H](C)CO)C(=O)c2cccc(NS(=O)(=O)c3ccccc3)c2O[C@@H]1CN(C)Cc1ccc(C(F)(F)F)cc1,34,-22,16
C[C@H]1CN([C@@H](C)CO)C(=O)c2cc(NS(=O)(=O)c3cccs3)ccc2O[C@H]1CN(C)CC1CCCCC1,2,18,17
Cc1noc(C)c1NC(=O)Nc1ccc2c(c1)CC(=O)N([C@@H](C)CO)C[C@H](C)[C@H](CN(C)CC1CCCCC1)O2,-4,29,-4
COCC#Cc1ccc2c(c1)O[C@@H](CN(C)CC1CC1)[C@@H](C)CN([C@H](C)CO)S2(=O)=O,nt,-26,-3
COc1ccc2c3c([nH]c2c1)[C@@H](CO)N(C(=O)CN(C)C)CC31CCN(CC2CCCCC2)CC1,nt,-87*,5
COc1cccc(C#Cc2ccc([C@@H]3[C@@H](CO)N(C(=O)C4CCCC4)[C@H]3C#N)cc2)c1,nt,-83*,4
CO[C@H]1CN(C)C(=O)c2cc(NC(=O)c3ccc4c(c3)OCO4)ccc2OC[C@H](C)NC[C@@H]1C,-21,14,nt
C[C@H](CO)N1C[C@H](C)[C@H](CN(C)Cc2ccc3c(c2)OCO3)OCCCC[C@H](C)Oc2ccc(NC(=O)Nc3ccc(F)cc3)cc2C1=O,88,-15,16
Cc1noc(C)c1NC(=O)Nc1ccc2c(c1)C(=O)N([C@@H](C)CO)C[C@@H](C)[C@@H](CN(C)CC1CC1)OCCCC[C@@H](C)O2,84,31,-2
Cc1cccc(S(=O)(=O)N2CCCCN3[C@@H](CO)[C@@H](c4ccc(C#CC5CC5)cc4)[C@@H]3C2)c1,65,?,43
COc1ccc(C#Cc2ccc([C@H]3[C@H]4CN(C(=O)c5ccc(F)cc5)CC(=O)N4[C@H]3CO)cc2)cc1,nt,-85*,-2
C[C@@H]1CCCCO[C@@H](CN(C)C(=O)Nc2ccc3c(c2)OCO3)[C@@H](C)CN([C@@H](C)CO)C(=O)c2cc(NC(=O)CCCN(C)C)ccc2O1,nt,-3,-2
CN(C)C(=O)c1ccc(-c2ccc(C3[C@@H]4CN(C(=O)C5CCOCC5)C[C@H]3N4)cc2)cc1 (some centres undefined),nt,15,-6
COCC(=O)N1[C@H](C(=O)Nc2ccccc2)[C@@H](CO)[C@@H]2Cn3c(ccc(-c4ccc(F)cc4)c3=O)[C@@H]21,10,7,0
CCC(=O)Nc1ccc2c(c1)OC[C@H](C)N(Cc1ccccn1)C[C@H](C)[C@H](OC)CN(C)C2=O,16,-84*,nt
C[C@H](CO)N1C[C@H](C)[C@@H](CN(C)Cc2ccc(-c3ccccc3)cc2)Oc2c(NC(=O)c3ccc(-c4nccs4)cc3)cccc2C1=O,90,-86*,3
COc1ccc(S(=O)(=O)N(C)C[C@H]2OCCCC[C@H](C)Oc3ccc(NC(=O)Cc4ccccc4)cc3C(=O)N([C@H](C)CO)C[C@H]2C)cc1,78,-84*,7
SMILES,T cruzi growth,Pf Dd2 growth,C diff HTS
COc1ccc2c3c(n(C)c2c1)[C@@H](CO)N(C(=O)C1CC1)CC31CCN(C(=O)CN(C)C)CC1,nt,-84*,-4
CN1C(=O)c2cc(NC(=O)c3ccccc3)ccc2OC[C@H]2O[C@H](CC(=O)O)CC[C@H]21,-104,-2,-3
CNC[C@H]1OCCCC[C@@H](C)Oc2ccc(NC(=O)Nc3ccc(F)cc3)cc2C(=O)N([C@H](C)CO)C[C@@H]1C,14,18,3
COc1ccc(S(=O)(=O)Nc2cccc3c2O[C@@H](CN(C)Cc2ccc(C(=O)Nc4ccccc4N)cc2)[C@@H](C)CN([C@H](C)CO)C3=O)cc1,nt,-76,5
CCC(=O)N1[C@H](CO)[C@@H](c2ccc(-c3cccnc3)cc2)[C@@H]1CN(C)C(C)=O,-5,13,1
C[C@H]1CCCCO[C@H](CN(C)S(=O)(=O)c2ccc(F)cc2)[C@@H](C)CN([C@@H](C)CO)C(=O)c2cc(NC(=O)Nc3ccc4c(c3)OCO4)ccc2O1,79,-76,-1
CCCN(C)C[C@@H]1Oc2ncc(C#Cc3ccc(OC)cc3)cc2C(=O)N([C@H](C)CO)C[C@@H]1C,nt,-81*,15
CO[C@@H]1CN(C)C(=O)c2cc(NC(=O)c3nc4ccccc4s3)ccc2OC[C@H](C)N(Cc2ccncc2)C[C@H]1C,88,nt,-4
C[C@@H]1CCCCO[C@@H](CN(C)S(=O)(=O)c2ccc(Cl)cc2)[C@@H](C)CN([C@H](C)CO)C(=O)c2cc(NC(=O)CCC(F)(F)F)ccc2O1,29,-78,4
COc1ccc2c3c(n(C)c2c1)[C@@H](CO)N(C(=O)c1ccncc1)CC31CCN(S(C)(=O)=O)CC1,nt,33,3
C[C@@H]1CN([C@@H](C)CO)C(=O)c2cccc(NC(=O)Nc3ccc4c(c3)OCO4)c2O[C@@H]1CN(C)Cc1ccc(-c2ccccc2)cc1,35,-47,-96*
CO[C@H](CN(C)S(=O)(=O)c1cccc(Cl)c1)[C@@H](C)CN([C@@H](C)CO)S(=O)(=O)c1ccc(Cl)cc1,91,-14,nt
C[C@@H]1CCCCO[C@@H](CN(C)C(=O)Nc2cccc3ccccc23)[C@@H](C)CN([C@H](C)CO)C(=O)c2cc(NC(=O)Nc3ccc4c(c3)OCO4)ccc2O1,-12,-87*,-1
C[C@H]1CN([C@@H](C)CO)C(=O)Cc2cc(NC(=O)Nc3ccc(F)cc3)ccc2O[C@@H]1CN(C)Cc1ccc(C(=O)Nc2ccccc2N)cc1,nt,-86*,2
C[C@@H]1CN([C@H](C)CO)C(=O)c2cc(C#Cc3cccc(F)c3)cnc2O[C@@H]1CN(C)C(=O)c1ccccc1F,86,-81*,-6
CN1CCN(C(=O)C[C@H]2C[C@@H]3c4cc(NC(=O)Nc5ccc(C(F)(F)F)cc5)ccc4O[C@@H]3[C@@H](CO)O2)CC1,2,-85*,5
COc1ccc(-c2ccc3n(c2=O)C[C@@H]2[C@@H](CO)[C@H](C(=O)N(C)C)N(CC4CCCC4)[C@H]32)cc1,-4,nt,-4
O=C(Nc1cc(F)ccc1F)N1CCCCN2[C@H](C1)[C@@H](c1ccc(-c3ccncc3)cc1)[C@@H]2CO,94,-14,-1

# Bioassay records: PubChem BioAssay, Broad Institute
